Compounds with a hit are over-represented: about 3.8% of the library has one in this group of screens.
PrPC TRFRET = reduces human prion protein on the cell surface | 370,000 tested, 0.43% active | inhibition, % at 13.8 µM | cell surface PrPC, TR-FRET read-out; in the data active = inhibition above about 24%; also: 0% = median of the test wells and 100% = reference compound wells
PrP UTR inh = inhibition of PrP 5' UTR reporter expression | cell-based PrP 5' UTR mRNA reporter, plate reader | inhibition, % (no concentration beside the values) | 340,000 tested, 0.35% active | AID 488862; in the data active = inhibition above about 52%; also: 0 = median of the neutral control wells
GDH-TPI inh = GDH-TPI coupled enzyme inhibition counter-screen; AID 588335; GDH-TPI coupled enzyme counterscreen, NADH absorbance; 360,000 tested, 1.2% active; inhibition, % at 4.8 µM; in the data active = inhibition above about 30%;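 also: 0% = DMSO wells and 100% = wells lacking the enzyme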
Mtb FBA inh = inhibitors of M. tuberculosis fructose-bisphosphate aldolase; inhibition, % at 1 µM; 360,000 tested, 2.3% active; purified M. tuberculosis FBA, fluorescence read-out; AID 588726; in the data active = inhibition above about 27%;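 also: 0% = vehicle and 100% = reference inhibitor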
Target sequence (P9WQA3 whole entry, looked up): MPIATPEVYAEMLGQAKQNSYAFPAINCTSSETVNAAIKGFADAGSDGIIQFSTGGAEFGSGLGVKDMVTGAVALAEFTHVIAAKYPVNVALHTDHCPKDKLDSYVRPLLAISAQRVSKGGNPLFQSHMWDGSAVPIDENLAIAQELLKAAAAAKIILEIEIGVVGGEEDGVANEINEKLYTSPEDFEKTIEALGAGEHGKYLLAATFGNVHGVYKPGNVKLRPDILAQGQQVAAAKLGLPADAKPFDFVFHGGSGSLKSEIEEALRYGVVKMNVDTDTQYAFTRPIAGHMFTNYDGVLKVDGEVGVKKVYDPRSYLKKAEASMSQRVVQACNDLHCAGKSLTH
Mtb hypoxia inh = Mtb hypoxia fluorescent reporter inhibition; M. tuberculosis hypoxia-regulated fluorescent reporter, fluorescence; fluorescence inhibition, % (test concentration not listed); 300,000 tested, 0.1% active; AID 1159583; in the data active = fluorescence inhibition mostly above about 23%, no sharp cut-off; inactive = mostly below about 17%
Yp Topo-I inh = inhibitors of Yersinia pestis topoisomerase I; 360,000 tested, 0.064% active; Y. pestis Topo-I cleavage product accumulation, plate reader; activity, % at 10 µM; in the data active = activity above about 50%, passing the limit was not always enough
An asterisk follows results filed as active; . = no result shown; + = active, no number.

SMILES	PrPC TRFRET	PrP UTR inh	GDH-TPI inh	Mtb FBA inh	Mtb hypoxia inh	Yp Topo-I inh
COc1cc(/C=C2\SC(=O)N(c3ccc(O)cc3)C2=O)cc(OC)c1OC	-5.0	-27.5	48.1*	-2.9	12.2	-5.4
CCOc1ccccc1OCCCC(=O)Nc1cccc(S(=O)(=O)N2CCOCC2)c1	3.9	-19.9	0.0	-0.5	26.3*	21.2
COC(=O)c1sc(Nc2ccccc2)nc1C	-2.1	-42.7	32.5*	4.9	2.3	6.6
Cc1ccc(S(=O)(=O)N2CCN(C(=O)c3nn(C(C)C)c(=O)c4ccccc34)CC2)cc1C	-3.1	-3.3	1.7	0.5	.	6.3
CC(C)(NO)/C(=N\O)c1ccccc1	-0.5	-10.3	-6.0	53.8*	.	-1.4
COc1ccc(-c2ccc(C(=O)NCC3CCOCC3)c3occc23)c(C)c1	10.5	.	-4.4	131.9*	.	20.3
CCNC(=S)N/N=C/c1ccc(OCCOc2ccccc2C)cc1	2.2	-15.4	14.9	-1.0	.	23.4
CCC(C)(C)NC(=O)C(c1ccc(OC)cc1)N(C(=O)CCC(=O)Nc1cc(C)on1)c1cccc(F)c1 (stereo not drawn)	7.1	0.7	0.7	117.4*	4.7	1.1
CCOC(=O)C1CCCN(CC(=O)/C=C2/N(C)c3ccccc3C2(C)C)C1 (stereo not drawn)	-4.5	1.0	30.7*	6.0	13.0	26.0
Cc1cc(=O)n2[nH]c(-c3ccc(C(C)(C)C)cc3)cc2n1	11.3	.	11.4	35.9*	2.5	-5.0
COC(=O)c1ccc(/C=C2/SC(=S)N(CCCC(=O)Nc3ccccn3)C2=O)cc1	1.5	-41.9	6.5	0.9	9.8	-10.4
CC(=NNC(=O)c1nnn(-c2nonc2N)c1-c1ccc2c(c1)OCO2)c1cccs1	.	.	.	.	1.8	.
COc1ccc(CCn2cnc3c([nH]c4ccccc43)c2=O)cc1	13.1	-28.0	-6.5	6.3	12.1	-3.5
CC(=NNC(=O)Cc1ccccc1)c1ccc(Cl)s1	.	.	.	.	5.1	.
Cc1[nH]c(C(=O)NN=Cc2ccc(N(C)C)cc2)c(C)c1C(=O)NN=Cc1ccc(N(C)C)cc1	.	.	.	.	-5.5	.
CCOC(=O)c1sc(-c2cccs2)nc1C	3.0	-33.3	16.8	11.7	13.1	2.7
Cc1[nH]nc2c1C(c1ccc(O)cc1)C1=C(CC(C)(C)CC1=O)N2 (stereo not drawn)	0.0	-11.6	24.4	6.8	6.4	-5.0
CC(C(=O)NCC1CC1)C1C[C@@]1(C)C(NC(=O)OCc1ccccc1)c1ccccc1 (stereo partly drawn)	.	.	.	.	9.4	.
O=C([O-])c1cc(-c2ccccc2)cc(-c2ccccc2)[n+]1Cc1ccccc1	8.9	.	.	.	0.1	.
COc1ccc2nc(NC(=S)N(C)C)sc2c1	4.2	-135.8	44.2*	-0.8	7.9	-9.0
Cc1ccc2c(Cl)c(C)c(N3CCCCC3)nc2n1	12.7	-12.7	21.9	0.6	2.6	50.3*
CC(C)n1c(=NC(=O)c2ccco2)c(C#N)cc2c(=O)n3ccccc3cc21	-19.8	-8.8	4.8	+	-10.1	1.2
COc1ccc(C2CC(c3cccs3)=NN2c2ccc(C=O)cc2)cc1 (stereo not drawn)	2.5	.	.	.	7.5	.
CN(C)C=NC(=S)Nc1cc(Cl)cc(Cl)c1	.	.	.	.	-0.3	.
CCn1cc(/C=C(\NC(=O)c2ccccc2F)C(=O)N2CCCC2)c2ccccc21	.	-15.1	31.8*	-6.4	3.3	7.8
SMILES	PrPC TRFRET	PrP UTR inh	GDH-TPI inh	Mtb FBA inh	Mtb hypoxia inh	Yp Topo-I inh
COc1cccc(C2C(C(=O)c3cc4ccccc4o3)=C(O)C(=O)N2c2cc(C)on2)c1 (stereo not drawn)	6.6	-17.8	19.7	1.3	-9.2	30.6
O=C(NCC1CCCO1)c1coc2nc3ccccc3nc12 (stereo not drawn)	-7.9	-1.9	9.2	126.2*	3.7	0.1
Cc1ccccc1OCC(O)=C(C#N)c1nc2ccccc2[nH]1	.	.	.	.	8.7	.
Cc1ccc(C(=O)NNC(=S)NC(=O)c2ccccc2)cc1	16.8	-16.6	31.0*	-2.7	-10.1	-1.5
C(#Cc1ccccc1)C[N+]1(CC#Cc2ccccc2)CCCC1	8.7	-20.7	1.5	2.0	6.7	3.8
COc1cc(OC)cc(-c2c(C#Cc3ccsc3)c3cc(-c4ccc(OC)nc4)ccc3n2C)c1	2.6	-6.9	44.2*	18.4	5.8	-9.1
Oc1ccc(C=NNc2nccnc2Cl)cc1	.	.	.	.	2.2	.
COc1cccc(-c2c(C(=O)N/N=C(\C)c3cccs3)nnn2-c2nonc2N)c1	1.7	-1.9	30.8*	4.0	.	8.2
c1ccc(Cn2c(-c3ccco3)nc3nc4ccccc4nc32)cc1	-18.6	-138.9	20.5	+	.	29.8
COc1ccc(C2Nc3cc(OC)ccc3-n3cccc32)cc1 (stereo not drawn)	-7.2	-11.5	33.8*	8.6	3.0	-15.2
CCCCCCN1C=CC(=C/C=C(\C#N)C(=O)OCC)C=C1	-46.4	-6.9	8.3	-38.5	-19.6	-15.9
CC(C)CC(=O)Nc1nc(-c2ccc(S(=O)(=O)N3CCOCC3)cc2)cs1	11.9	-12.0	-1.0	31.4*	-2.9	14.8
Cc1noc(C)c1S(=O)(=O)Nc1ccc2c(c1)C(=O)N(C(C)CO)CC(C)C(CN(C)S(=O)(=O)c1ccccc1)O2 (stereo not drawn)	.	.	.	.	2.9	.

From PubChem
